# Structures can show the parent of a compound that is named as a salt.
# System: 4T1
# Assay: % inhibition of 4T1 cell number vs DMSO control; higher = stronger growth inhibition
# Details: 1 µM, 3 days
# Outline: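 In 96-well imaging plates whose edge wells went unused, 3000 4T1-H2B-GFP mouse breast cancer cells per well were seeded in 2% FBS medium onto plastic, denuded lung matrix, mCAF1 fibroblast-derived matrix, Matrigel (15 μg/mL) or 0.2% gelatin. Sixteen hours on, kinase inhibitors went in at 1 μM final for 3 days before formalin fixation, DAPI staining and imaging on an INCell Analyzer 2200. Counting of GFP-positive nuclei gave cell numbers, from which percent inhibition relative to control was derived.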
# [1] = substrate: lung fibroblast-derived matrix
# [2] = substrate: mCAF1 fibroblast-derived matrix
SMILES,% inhibition of 4T1 cell number (substrate: Matrigel),% inhibition of 4T1 cell number (substrate: gelatin),% inhibition of 4T1 cell number [1],% inhibition of 4T1 cell number [2],% inhibition of 4T1 cell number (substrate: plastic)
Cn1cnc2cc3c(Nc4cccc(Br)c4)ncnc3cc21,5.46%,-49.9%,-0.216%,-36.5%,-21.9%
"CNCCNS(=O)(=O)c1cccc2cnccc12 [H-8, Dihydrochloride]",-17.7%,25.7%,-6.96%,30.5%,-63%
Cn1sc(=O)n(Cc2ccccc2)c1=O [GSK-3b Inhibitor I],-33.1%,10.3%,9.49%,21.6%,-62.7%
"CCC(CO)Nc1nc(NCc2ccccc2)c2ncn(C(C)C)c2n1 [Roscovitine, (S)-Isomer]",-4.8%,59.2%,1.55%,29.4%,-6.54%
COc1ccc2c(c1)c1c3c(c4c5ccccc5n(C)c4c1n2CC(O)CN(C)C)C(=O)NC3=O (stereo not given),-13%,-19%,-1%,17.9%,-42.9%
CC[n+]1c(/C=C/N(C)c2ccccc2)n(-c2ccccc2)c2ccc(-c3nc4ccccc4s3)cc21 [Akt Inhibitor IV],53.2%,56.7%,-4.76%,92.1%,78.2%
O=C1NC(=O)c2c1c1c3ccccc3[nH]c1n1cncc21 [Isogranulatimide],-41.6%,-25.6%,-7.38%,9.11%,-78.2%
CCCCc1c(-c2ccc(O)cc2)[nH]c2nccnc12 [Aloisine A],53.4%,38%,1.62%,-3.45%,48.1%
CCN(CC)CCCCN1c2ccccc2Oc2ccc(Cl)cc21 [Akt Inhibitor X],72.7%,46.6%,-2.93%,-26.9%,40%
CCCOc1ccc(/C=C2/SC(=O)NC2=O)cc1 [PIM1/2 Kinase Inhibitor VI],16.2%,22.9%,2.3%,-16.9%,-1.33%
"CC(C)n1cnc2c(NCc3ccccc3O)nc(NCCCO)nc21 [Cdk Inhibitor, p35]",20.1%,13.4%,-6.35%,-51.8%,14.9%
O=C1Cc2c([nH]c3ccc([N+](=O)[O-])cc23)-c2ccccc2N1 [Alsterpaullone],61.5%,45.2%,-3.92%,-0.808%,56.1%
O=C(Nc1cc(C(F)(F)F)cc(C(F)(F)F)c1)c1cc(Cl)ccc1O [IKK-2 Inhibitor V],91.1%,90.6%,80.7%,82.9%,94.5%
O=C(Nc1ccncc1)Nc1c(Cl)cc(Cl)cc1Cl [Rho Kinase Inhibitor II],-9.94%,-2.18%,-4.7%,-19.5%,-18.6%
c1ccc(-c2cnc(Nc3ccc(OCCN4CCCC4)cc3)s2)cc1 [Flt-3 Inhibitor III],95.2%,88.5%,5.06%,65.3%,72.6%
CCOc1nc(NC(=O)Cc2cc(OC)ccc2OC)cc(N)c1C#N [JNK Inhibitor VIII],-7.17%,11.6%,-17.8%,31.4%,-42.5%
"O=c1[nH][nH]c2nnc(-c3c(-c4ccccc4)nn4ccccc34)cc12 [ERK Inhibitor II, Negative control]",-40.3%,-11.4%,-10%,3.24%,-83.1%
Nc1nc(Nc2ccc(S(N)(=O)=O)cc2)nn1C(=S)Nc1c(F)cccc1F [Cdk1/2 Inhibitor III],90.1%,90%,1.23%,97.8%,95.5%
"O=S(=O)(c1cccc2cnccc12)N1CCCNCC1 [HA 1077, Dihydrochloride]",25.3%,21.7%,-23.5%,4.22%,21.9%
Cc1cc(C=C2C(=O)C=CC2=O)cc(C)c1O,32.9%,68.1%,10.9%,-26.2%,32.3%
C[S+]([O-])c1ccc(-c2nc(-c3ccc(F)cc3)c(-c3ccncc3)[nH]2)cc1 (stereo not given),28.8%,44.4%,99.2%,14.9%,23.3%
O=c1cc(N2CCNCC2)oc2c(-c3ccccc3)cccc12,-14.2%,-6.29%,-1.5%,6.84%,-42.8%
CO[C@H]1C[C@@H]2CC[C@@H](C)[C@@](O)(O2)C(=O)C(=O)N2CCCC[C@H]2C(=O)O[C@H]([C@H](C)C[C@@H]2CC[C@@H](O)[C@H](OC)C2)CC(=O)[C@H](C)/C=C(\C)[C@@H](O)[C@@H](OC)C(=O)[C@H](C)C[C@H](C)/C=C/C=C/C=C/1C [Rapamycin],-18.4%,-32%,-0.258%,23.7%,-50.8%
O=C(O)c1ccc2c3c1cccc3c(=O)n1c3ccccc3nc21,30.6%,44.3%,-11.4%,31.2%,32.2%
NS(=O)(=O)c1ccc(N=Nc2c(O)[nH]c3ccc(Br)cc23)cc1 [Cdk2 Inhibitor II],14.7%,31.6%,-5.54%,18.1%,-9.24%
CC(C)(C)c1nc2c3cc[nH]c(=O)c3c3cc(F)ccc3c2[nH]1 [JAK Inhibitor I],-23.5%,-101%,-5.54%,20.7%,-71.6%
C[C@@H](N)C1CCC(C(=O)Nc2ccncc2)CC1 (stereo not given in full),-13.2%,-4.77%,-5.27%,9.93%,-47.5%

SMILES,% inhibition of 4T1 cell number (substrate: Matrigel),% inhibition of 4T1 cell number (substrate: gelatin),% inhibition of 4T1 cell number [1],% inhibition of 4T1 cell number [2],% inhibition of 4T1 cell number (substrate: plastic)
N#CC(c1ccnc(NCCc2cccnc2)n1)c1nc2ccccc2s1 (stereo not given) [JNK Inhibitor V],-8.79%,6.99%,-8.74%,52.2%,8.02%
CCOC(=O)c1c(C)[nH]c(/C=C2\C(=O)Nc3ccccc32)c1C [VEGF Receptor 2 Kinase Inhibitor I],21.5%,-34.8%,-12.5%,-29.2%,16.8%
CSc1nc(-c2ccnc(NC(C)c3ccccc3)c2)c(-c2ccc(F)cc2)[nH]1 (stereo not given) [p38 MAP Kinase Inhibitor III],-9.55%,-7.6%,10.6%,23.1%,-65%
"O=C1Nc2ccc(Cl)cc2/C1=C/c1cc(Cl)c(O)c(Cl)c1 [PKR Inhibitor, Negative Control]",-11.8%,-80.4%,86.7%,8.78%,-63.2%
O=C(c1ccc(Nc2nccc(-c3cc4ccccc4s3)n2)cc1)N1CCC(N2CCCC2)CC1 [IKK Inhibitor VII],81.6%,55.4%,-10%,52.9%,-20.6%
COc1cc(OC)c(C=C2C(=O)Nc3ccccc32)c(OC)c1,85.7%,85.1%,86.7%,84.2%,70.1%
COc1cc2ncnc(Nc3ccc(O)c(Br)c3)c2cc1OC [JAK3 Inhibitor II],-13.3%,-52.6%,-6.47%,25.3%,-53.6%
COc1ccc(OC)c2c(=S)c3ccccc3[nH]c12,-8.48%,-7.36%,-13.6%,4.29%,-67%
Fc1ccc(-c2nc3n(c2-c2ccncc2)CCS3)cc1,28.9%,18.4%,-11.4%,18.8%,9.54%
"Cn1c(O)c(-c2[nH]c3ccccc3c2N=O)c2ccc(Br)cc21 [GSK-3 Inhibitor IX, Control, MeBIO]",3.95%,2.35%,16%,-1.76%,-22.7%
N#Cc1c(C2CCNCC2)cc(-c2c(O)cccc2OCC2CC2)nc1N [IKK-2 Inhibitor VIII],-23.5%,-17.9%,-4.53%,9.43%,-39.2%
NC(=O)Nc1cc(-c2ccccc2)sc1C(N)=O [IKK-2 Inhibitor XI],48%,55%,2.01%,19.8%,28.6%
CN(C)S(=O)(=O)c1ccc2c(c1)/C(=C/c1cc3c([nH]1)CCCC3)C(=O)N2,-10.2%,2.33%,-16.4%,-22.1%,-51.8%
"c1cc(-c2cnn3cc(-c4ccc(OCCN5CCCCC5)cc4)cnc23)ccn1 [AMPK Inhibitor, Compound C]",49.6%,27.5%,12.9%,7.87%,52.8%
c1nc2c(NC3CCCCC3)nc(Nc3ccc(N4CCOCC4)cc3)nc2[nH]1 [Reversine],91%,89.5%,7.75%,85.6%,63.1%
"O=C1C(=Cc2ccc(O)cc2)C2=Nc3ccccc3C2=C1C1=C2C(=Nc3ccccc32)C(=Cc2ccc(O)cc2)C1=O [Scytonemin, Lyngbya sp.]",46.6%,52.5%,65.9%,26.2%,39.5%
Nc1[nH]nc2nnc(-c3c(-c4ccccc4)nn4ccccc34)cc12,-37.8%,-5.47%,-14.3%,1.41%,-58.3%
N#C/C(=C(/N)Sc1ccccc1N)c1cccc(C(O)c2ccncc2)c1 (stereo not given) [MEK Inhibitor I],-42.3%,30.7%,50.2%,40.9%,-71.7%
NCCNc1ncc(C(N)=O)c(Nc2cccc(C(F)(F)F)c2)n1 [Syk Inhibitor II],-0.528%,-84.2%,-1.24%,-23.5%,-12.4%
CN[C@@H]1C[C@H]2O[C@@](C)([C@@H]1OC)n1c3ccccc3c3c4c(c5c6ccccc6n2c5c31)C(=O)N[C@H]4O,99.4%,99.2%,14.1%,88.8%,95.5%
O=[N+]([O-])c1ccc(-c2nc(-c3ccc(F)cc3)c(-c3ccncc3)[nH]2)cc1,-4.18%,12%,-11.4%,26.1%,-60.5%
CCCCn1c2ccc(O)cc2c2c3c(c(-c4ccccc4Cl)cc21)C(=O)NC3=O [Wee1 Inhibitor II],52.6%,63%,15.6%,4.43%,57.9%
CCC(=O)Nc1ccc2ncnc(Nc3cccc(Br)c3)c2c1,-8.72%,-108%,-2.26%,-19.4%,-59.2%
O=Nc1c(-c2c(O)[nH]c3cc(Br)ccc23)[nH]c2ccccc12 [GSK-3 Inhibitor IX],-37.5%,-7.89%,-2.79%,55.1%,42.2%
NC(=O)Nc1sc(-c2ccccc2)cc1C(N)=O [IKK-2 Inhibitor VI],-32%,-1.17%,-16%,28.5%,-60%
O=C(c1ccccc1)c1ccc(N2CCOCC2)cc1O [DNA-PK Inhibitor V],58%,77.4%,-6.09%,54.5%,92.7%
O=C1NC(=O)/C(=C/c2ccc3c(c2)OC(F)(F)O3)S1 [PI 3-Kg Inhibitor II],27.2%,11.1%,39.7%,5.87%,37.8%

# Reference: the supplement of paper PMC8269313
